Compound activity: PubChem BioAssay, National Center for Advancing Translational Sciences (NCATS)
HEK293 tox = qHTS of GLP-1 Receptor Inverse Agonists: Cytotox Screen. AID 624418, 2012. Potency, µM (series often up to 38.3 µM), inactives show at the top dose activity change, negative = inhibition, hits mostly inhibitors. 410,000 compounds, 0.13% hits. HEK293 cAMP-luciferase reporter cells, luminescence, 24 h;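 further: loss of luciferase light is scored as toxicity; on the % scale 0 is the no-effect control and ±100 the full control effect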
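Here, cytotoxicity is scored as loss of luminescence. The MLSMR collection was tested on cells seeded in medium containing 10% Nu serum, with a 24 hr compound exposure preceded by 12 hours of culture.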
GLP1R inv ag = qHTS of GLP-1 Receptor Inverse Agonists (Inhibition Mode); AID 624417, 2012; Glucagon-like peptide 1 receptor (Homo sapiens), P43220; 410,000 compounds, 1.6% hits; Potency, µM (highest dose often 38.3 µM), for the others: at the top dose activity change, negative = inhibition, most hits filed as inhibitors; HEK293 GLP-1R CRE-luciferase, luminescence, 24 h; GLP-1R form is constitutively active; further: on the % scale 0 is the no-effect control and ±100 the full control effect; nearly all actives have a fitted effect of over 55% in size
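Inverse agonists were sought by their lowering of basal cAMP reporter luciferase output in HEK293 cells stably carrying constitutively active human GLP-1R, after 24 h compound treatment.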
GLP-1R agonist = qHTS of GLP-1 Receptor Agonists | Glucagon-like peptide 1 receptor (Homo sapiens), P43220 | HEK293 GLP-1R CRE-luciferase, luminescence, 4-6 h; cells express a hypersensitive GLP-1R form | Potency, µM (highest dose often 45.6 µM), without a hit: at the highest dose activation, usual class: activators | 380,000 compounds, 0.007% hits | AID 624172, 2012; further: % of control where 0% means no effect
PTHR1 ag = qHTS for PTHR1 Agonists: Primary Screen. Parathyroid hormone/parathyroid hormone-related peptide receptor (Homo sapiens), Q03431. HEK293 GP2 PTHR1 cells, GloSensor cAMP luminescence, 1 h. Potency, µM (doses to about 115 µM), for the others: top-dose activation, actives largely listed as activators. 410,000 compounds, 0.075% hits. AID 743266, 2014; further: nearly all actives have a fitted effect of over 55% in size
Target sequence (Q03431 whole entry, looked up): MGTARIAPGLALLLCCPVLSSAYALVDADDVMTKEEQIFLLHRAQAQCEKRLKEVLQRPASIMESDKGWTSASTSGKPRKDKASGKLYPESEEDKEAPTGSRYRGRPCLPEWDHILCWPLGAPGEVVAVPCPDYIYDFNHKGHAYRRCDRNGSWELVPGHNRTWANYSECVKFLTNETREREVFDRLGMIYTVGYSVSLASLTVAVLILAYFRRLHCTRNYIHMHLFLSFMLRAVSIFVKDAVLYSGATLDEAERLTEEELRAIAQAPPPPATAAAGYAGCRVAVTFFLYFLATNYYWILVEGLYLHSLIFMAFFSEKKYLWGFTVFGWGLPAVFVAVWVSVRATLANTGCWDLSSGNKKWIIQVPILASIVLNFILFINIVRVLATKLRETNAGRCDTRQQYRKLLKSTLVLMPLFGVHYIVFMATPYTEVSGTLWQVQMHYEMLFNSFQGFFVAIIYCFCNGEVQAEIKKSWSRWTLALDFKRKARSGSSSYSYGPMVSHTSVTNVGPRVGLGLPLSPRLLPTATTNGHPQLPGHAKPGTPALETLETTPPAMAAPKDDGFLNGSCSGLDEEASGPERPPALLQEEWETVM
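HEK-293-derived GP2 cells expressing PTHR1 and a GloSensor cAMP reporter, 3,000/well, plated overnight, given luciferin plus IBMX (each 0.5 mM as added) for 1 h at 37 °C, then compound for 1 h at 37 °C. Luminescence was read after 15 min at room temperature.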
The depositor's hits bear a star; i = inactive; ? = inconclusive; / = no result given; [ ] = remark or other dose. Compounds with a hit are over-represented: about 1.7% of the library has one in this group of screens. The call rests on the fitted dose curve; in most records, active means well fitted curve in the direction sought with a large enough effect; inconclusive means small, poorly fitted or top-dose-only effect, or another doubt; inactive means no such curve, though single readings can be large; an effect the other way counts as inactive or inconclusive. Potency means the concentration at half of the fitted maximal effect.

SMILES	HEK293 tox	GLP1R inv ag	GLP-1R agonist	PTHR1 ag
CCN(CC)P(=O)(Nc1cccc(C(F)(F)F)c1)c1ccc(N(C)C)cc1NC(=O)c1ccco1 (centres undefined)	-8%	2.5µM*	-5%	3%
Cc1cc(C)cc(NS(=O)(=O)c2ccc3c(c2)NC(=O)C(C)S3)c1 (centres undefined)	3%	-20%	/	-18%
COC(=O)c1cc(NC(=O)CC2SC(=Nc3ccccc3)N(CCc3c[nH]c4ccccc34)C2=O)cc(C(=O)OC)c1 (centres undefined)	?	4.5µM*	-13%	i
CCC(NC(=O)Nc1cc(OC)ccc1OC)c1c(-n2cccc2)sc2c1CCN(CC)C2 (centres undefined)	0%	-2%	/	i
Oc1c(CN2CCCCC2)cc(Br)c2cccnc12	?	2.5µM*	-2%	-37%
CCCCCCCCN1[C@@H](CC(=O)OCC)c2ccc(C(F)(F)F)cc2S1(=O)=O	-21%	10µM*	-4%	-25%
CCOc1ccc(NC(=O)c2cnccn2)cc1	-12%	?	-1%	i
Cc1[nH]c2ccccc2c1C1(O)C(=O)N(Cc2ccccc2)c2ccc(Cl)cc21 (centres undefined)	-18%	?	-7%	-17%
COC(=O)c1c(C(=O)OC)c2c(-c3ccccc3)cc3cccc1n32	193%	8.9µM*	9%	-31%
Cn1nnnc1SCCNCc1ccc(OCc2ccccc2)cc1	3%	-4%	4%	-4%
CC1CN(C(=O)c2ccccc2OCc2ccc(Cl)cc2Cl)CC(C)O1 (centres undefined)	20%	10µM*	10%	-16%
COc1ccccc1/C(C)=N/NC(=S)NCc1ccccc1	5µM*	2.5µM*	18%	i
Cc1ccccc1S(=O)(=O)N1C(c2ccc(Cl)c(Cl)c2)CC=C(C(=O)O)C1c1cccc(Br)c1 (centres undefined)	-20%	10µM*	/	i
Cc1ccc(CCNC(=O)C2CCN(c3nnc(C)c4c(C)n(-c5ccccc5)nc34)CC2)cc1	1%	17%	/	-1%
O=S(=O)(Nc1ccc(-c2ccc(N3CCCCC3)nn2)cc1)c1ccc(OC(F)(F)F)cc1	-21%	11µM*	/	-7%
CSc1cccc(NC(=O)CC(c2ccc(F)cc2)N2Cc3ccccc3C2=O)c1 (centres undefined)	-9%	-20%	/	-62%
COc1ccc(Cl)c2sc(NC(=O)c3ccc(S(=O)(=O)N4CCOCC4)cc3)nc12	2%	12%	-3%	-2%
COc1ccc(-c2cc3nc(-c4ccccc4)cc(N4CCC(O)CC4)n3n2)cc1	?	7.9µM*	13%	-5%
CCOc1ccc2nc(NS(=O)(=O)Cc3ccccc3)sc2c1	?	10µM*	4%	i
COc1ccc(-n2c(C)cc(C(=O)Cn3c(NCCO)nc4ccccc43)c2C)cc1	-30%	10µM*	7%	i
CCOc1cc2sc(N3CCC(C(=O)Nc4ccc(C)cc4C)CC3)nc2cc1Br	6%	56%	/	-26%
O=C(N[C@H]1CCC(=O)N([C@H](CSc2ccc(Br)cc2)Cc2ccccc2)CC1)OCc1ccccc1	-27%	4µM*	10%	-22%
COc1ccc(CNn2c(-c3cccs3)nc3ccccc3c2=O)cc1OC	0%	10µM*	9%	-19%
CCn1nc([N+](=O)[O-])c(C(C#N)c2nc3cc(C(F)(F)F)ccc3s2)c(Cl)c1=O (centres undefined)	5µM*	0%	-23%	-17%[57.5 µM]
Cc1cc(C)c(S(=O)(=O)NCC(c2ccco2)N2CCN(c3ccccc3)CC2)c(C)c1 (centres undefined)	-6%	-10%	/	-21%
SMILES	HEK293 tox	GLP1R inv ag	GLP-1R agonist	PTHR1 ag
COc1ccc(NC(=O)CC2C(=O)N(c3ccc(C)cc3)C(=O)N2CCc2ccccc2)cc1 (centres undefined)	-2%	-29%	/	-11%
COc1ccc2cc1Oc1ccc(cc1)C[C@H]1c3c(cc(OC)c4c3Oc3c(ccc5c3[C@H](C2)N(C)CC5)O4)CCN1C	0%	2%	9%	i
C=CCC[C@H](Cc1ccc(F)cc1)C(=O)OC[C@@H](Cc1c[nH]c2ccccc12)NC(=O)[C@H](CC=C)CC(=O)N(CCO)Cc1ccccc1	?	2.8µM*	-5%	-6%
CCOC(=O)c1cccc(Nc2c3c(nc4ccccc24)CCC3)c1	10µM*	?	/	-18%
CCOC(=O)Cn1c(=O)c2c(nc(N3CCOCC3)n2Cc2ccccc2)n(C)c1=O	-2%	-26%	/	i
Fc1ccccc1NC(=S)N/N=C/c1ccccc1Br	5.6µM*	?	13%	-6%
O=C(NCCCN1CCCC1)c1ccc2c(c1)N(Cc1ccccc1)CCS2	4.5µM*	?	3%	-21%
Cc1cc(C(F)(F)F)n2[nH]c(=O)c(N=Nc3ccccc3)c2n1	?	-22%	-7%	18µM*
Cc1ccc(-n2cc(C(=O)Oc3ccc(F)cc3)c3ccccc3c2=O)cc1	1%	-8%	/	-24%
Cc1ccc(NC(=O)CN(C)C(=O)c2ccccc2Sc2ccccc2C#N)cc1	-2%	?	8%	-14%
CCOC(=O)C1(N(CC)CC)Sc2cc(C)ccc2NC1=O (centres undefined)	?	6.3µM*	4%	i
CCCCN(CCCNC(=O)c1ccc2c(c1)NC(=O)CN2C)c1ccccc1	-1%	2.8µM*	-8%	-54%
COC(=O)c1ccc(NC(=O)CC2C(=O)N(c3ccc(C)cc3)C(=O)N2Cc2ccc(OC)cc2)cc1 (centres undefined)	-5%	11%	/	i
CCO[C@H]1OC(C(=O)Nc2ccccc2)=C[C@@H](c2ccc(Br)cc2)[C@@H]1CCCO	-17%	?	-1%	i
CC(NC(=O)CSc1nc2sc3c(c2c(=O)n1-c1ccccc1)CCCC3)c1ccccc1 (centres undefined)	-17%	8.9µM*	0%	i
CCOc1ccc(CCNC(=O)Cn2nc(-c3ccc(C)cc3)ccc2=O)cc1OCC	-1%	12%	/	i
COc1ccc(-c2nc3ccccc3n2Cc2ccc(C(C)C)cc2)cc1	2%	10µM*	1%	-21%
C[C@H](NC(=O)c1nc[nH]c1C(=O)N[C@@H](CCCCNC(=O)OC(C)(C)C)C(=O)OC(C)(C)C)C(=O)OC(C)(C)C	-11%	10µM*	-5%	i
Cc1ccc(NC(=S)NCc2ccccn2)cc1	?	?	-15%	16µM*
Cc1ccc(S(=O)(=O)N2CCN(C(=O)CSc3ncc(C(F)(F)F)cc3Cl)CC2)cc1	4%	10µM*	-16%	-18%[57.5 µM]
CCN(CC)c1cc(C)c2cc(NC(=O)c3ccccc3Cl)ccc2n1	-31%	?	9%	-21%
Cc1nnc(N/N=C/c2ccccc2F)n1N	-15%	20%	5%	i
Cc1ccc(O)c(-c2cc(C(=O)Nc3ccc(S(=O)(=O)N4CC(C)OC(C)C4)cc3)[nH]n2)c1 (centres undefined)	?	0%	-9%	-50%
COc1cccc(CNc2ncnc3c2nnn3C)c1	6%	11%	/	?
